# Laboratory results: PubChem BioAssay AID504332 (National Center for Advancing Translational Sciences (NCATS), 2011)
# Hit rate of the full screen: of about 350,000 compounds, about 31,000 (8.9%) were called active. Another 15% or so got no clear call; they are omitted. The full list was thinned out, with actives kept by preference. Values without a mark were called inactive. Calls follow the shape of the dose curve; as a rule, active = well fitted inhibition curve with a large enough effect; inconclusive = small, poorly fitted or top-dose-only effect; inactive = no such curve, though single readings can be large or run the other way.
# Target: Histone-lysine N-methyltransferase EHMT2 (Homo sapiens) (UniProt Q96KQ7)
# Sequence (Q96KQ7 913-1193 limits assumed): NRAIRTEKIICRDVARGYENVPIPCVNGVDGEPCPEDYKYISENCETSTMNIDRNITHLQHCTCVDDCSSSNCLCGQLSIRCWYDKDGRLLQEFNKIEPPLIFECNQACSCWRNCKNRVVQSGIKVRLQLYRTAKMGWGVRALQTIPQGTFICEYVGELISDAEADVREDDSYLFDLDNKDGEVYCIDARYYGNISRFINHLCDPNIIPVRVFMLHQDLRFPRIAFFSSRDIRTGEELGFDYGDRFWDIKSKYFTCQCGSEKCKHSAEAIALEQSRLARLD
# Assay: qHTS Assay for Inhibitors of Histone Lysine Methyltransferase G9a; also: nearly all actives have a fitted effect of over 75% in size
# Conditions: G9a H3K9 monomethylation, AlphaScreen, 2 h; series mostly up to 59 µM; activity, negative = inhibition: at the top concentration
# How it was run: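 Step 1: enzyme (final 20 nM) with compound, 15 min RT. Step 2: substrate peptide 500 nM and SAM 20 uM, 2 h RT. Step 3: anti-H3K9me1 antibody and AlphaScreen beads, 10 min, then plate read.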
# % is scaled to controls: 0 for no effect and ±100 for the full control effect; potency is read from the fitted curve at half-maximal effect.
Structure (SMILES),"activity, negative = inhibition",Potency
O=S(=O)(c1ccc(Cl)cc1)c1nc(-c2ccco2)oc1N1CCCCC1,32.5% [at 12.7 µM],
Cc1ccc(CN2C(=O)SC(Nc3ccccc3)C2=O)cc1 (configuration not stated),1.21%,
Cc1ccc(CCNC(=O)c2ccc3c(c2)N(Cc2cc(C)ccc2C)C(=O)c2ccccc2S3=O)cc1 (configuration not stated),-23.3%,
COc1cc(OC)c(-n2cc(-c3ccc(Cl)cc3)[nH]c2=O)cc1Cl,,31.6 µM (active)
Cc1ccc(NC(=O)C2CCN(S(=O)(=O)c3cc(-c4noc(C)n4)ccc3C)CC2)c(C)c1,2.07%,
CCOc1ccc(S(=O)(=O)Nc2cccc(C(=O)NCC3(N4CCCCC4)CCCCC3)c2)cc1,19.1% [at 0.501 µM],
Cc1ccc(CS(=O)(=O)CCC(=O)NCc2ccc(F)cc2)cc1,0.73% [at 102 µM],
Cc1ccc(NCc2n[nH]c(=S)n2-c2ccccc2)cc1Cl,,22.4 µM (active)
Cc1cc(C)c(NC(=O)Cn2c(SCC(=O)NCc3ccccc3)nc3ccccc32)c(C)c1,4.9%,
COc1ccc(/C=N/NC(=O)c2cccc(C(F)(F)F)c2)cc1,15.8%,
CCCc1nc2ccccc2c(C(=O)OCC(=O)c2ccc3c(c2)NC(=O)CO3)c1CC,16.7% [at 12.7 µM],
Cc1ccc(-n2c(N)c(C(=O)N3CCOCC3)sc2=S)c(C)c1,,7.94 µM (active)
COc1ccc(CNC(=O)Cc2coc3ccc(C(C)C)cc23)cc1,12%,
COc1ccc(C(=O)NC(=S)Nc2ccc(N3CCCC3)cc2)cc1OC,,3.98 µM (active)
S=c1nc2ccccc2c2nc(-c3cccnc3)[nH]n12,,10 µM (active)
Cc1ccc(CNS(=O)(=O)CCNC(=O)c2ccccc2)cc1,0.106% [at 102 µM],
Nc1cc(C(F)(F)F)ccc1N1CCOCC1,,50.1 µM (active)
Cc1ccc2[nH]cc(CCNC(=O)C3CCCCC3)c2c1,7.65%,
O=c1c(-c2ccccc2)cnc2n1CCS2,20.8% [at 12.7 µM],
COc1ccc(C(=O)Nc2ccc3nc(N4CCCCC4)cc(C)c3c2)cc1OC,1.41%,
COc1ccc(NC(=O)CSc2nnc(-c3ccccc3F)n2C2CC2)cc1S(N)(=O)=O,,44.7 µM (active)

Structure (SMILES),"activity, negative = inhibition",Potency
CC(C)(CNC(=O)CNC(=O)C1CCCCC1)N1CCOCC1,-2.59% [at 12.7 µM],
Cc1ccc2c(=O)c(C(=O)c3ccc(F)cc3)cn(CC(=O)NC3CCCCC3)c2n1,-25.3%,
O=C(NC(c1ccccc1)c1ccccc1)N1CCN(CCO)CC1,-4.95%,
Cc1cccc(-n2c(C)cc(/C=N\NC(=O)c3cccs3)c2C)c1,1.88%,
Cc1ccc(OCC(=O)NC(C)c2ccccc2)cc1C (configuration not stated),15.5% [at 102 µM],
Cc1ccccc1Cn1nc(C)c(NC(=O)c2cc(-c3ccc(F)cc3)on2)c1C,6.83%,
COc1ccc(NC(=O)c2sc3nc(-c4cc5cccc(OC)c5oc4=O)[nH]c(=O)c3c2C)cc1,-3.24%,
O=C(COC(=O)c1cnccn1)Nc1ccc(Cl)cc1C(F)(F)F,-3.19% [at 0.501 µM],
CCOc1cc(C2C(C(=O)c3ccco3)=C(O)C(=O)N2Cc2ccccc2)ccc1O (configuration not stated),,44.7 µM (active)
COc1cccc(C(=O)NNC(=O)c2cccc(F)c2)c1,4.31% [at 102 µM],
CC(C)(C)OC(=O)N1CCC(c2c(C(=O)N3CCN(c4cccc(Cl)c4)CC3)cnn2-c2cccc(Cl)c2)CC1,-27.2%,
Cc1ccc2nc(COc3ccc(NC(=O)COc4ccccc4F)cc3)cc(=O)n2c1,-2.61%,
O=C(CCc1nc(CN2CCN(S(=O)(=O)c3ccc(Cl)cc3)CC2)no1)N1CCCCC1,-46.7%,
Cc1sc2ncnc(SCC(=O)Nc3ccc(CN4CCCC4)cc3)c2c1C,10.2% [at 12.7 µM],
CC1(C)O[C@H]2CC(=O)OCC23[C@H]2CC[C@@]4(C)[C@H](c5ccoc5)OC(=O)[C@H]5O[C@]54[C@]2(C)C(=O)C[C@@H]13 (some centres not stated),12.6% [at 12.7 µM],
O=C(CCNS(=O)(=O)c1ccccc1C(F)(F)F)NCc1ccc2c(c1)OCO2,0.774%,
Cc1nn(C(=O)c2c(F)cccc2F)c(C)c1S(=O)(=O)N1CCOCC1,8.64%,
COc1ccc(CNc2ncnc3ccccc23)cc1,7.39% [at 102 µM],
CCC(=O)N1CCc2cc(S(=O)(=O)NC(Cc3ccccc3)C(=O)NCc3ccccc3)ccc21 (configuration not stated),1.47%,
NC(=O)c1ccc(Nc2ccc3nonc3c2[N+](=O)[O-])cc1,,56.2 µM (active)
Cc1cccc(NC(=O)CSc2ncc(-c3ccccc3)[nH]2)c1C,-30.7%,

Structure (SMILES),"activity, negative = inhibition",Potency
O=C(NCCSc1ccccc1)c1ccco1,16.8% [at 102 µM],
CCOC(=O)c1ccc(Nc2cc(C)nc3nc(C)nn23)cc1,,79.4 µM (active)
O=C(CN1C(=O)c2ccccc2C1=O)NCc1ccc(C(=O)O)cc1,18.2% [at 102 µM],
O=C(Cc1cccs1)Nc1cccc(-c2nc3ccccc3[nH]2)c1,-2.95%,
CCCC1OC23CCCCC2C(C#N)(C#N)C1(C#N)C(=N)O3 (configuration not stated),,17.8 µM (active)
CCOc1cccc(CNC(=O)c2ccc(N3CCCC3)c(NC(=O)Nc3ccccc3CC)c2)c1,-4.88%,
Cc1ccc(-n2nc(C)c3c(C)cc(=O)n(CC(=O)Nc4ccc(C(C)C)cc4)c32)cc1,16.2%,
O=[N+]([O-])c1cccc(/C=N/Nc2ncc(Br)cn2)c1,18% [at 0.501 µM],
CCOc1ccc(CC(=O)NCCc2csc3nc(-c4ccccc4F)nn23)cc1,34.6%,
CCOC(=O)C1CCN(C(=O)Nc2cccc(OC)c2)CC1,4.16% [at 102 µM],
S=C(Nc1cccc(Br)c1)N1CCn2cccc2C1c1cccnc1 (configuration not stated),,50.1 µM (active)
Cc1ccc(NC(=O)CSc2nc3c([nH]c4ccccc43)c(=O)n2-c2ccccc2)cc1Cl,0.779%,
CCCS(=O)(=O)N1CCC(n2c(C(F)(F)F)nc3cccnc32)CC1,11.9%,
O=C(Cn1c(=O)n(-c2ccc(F)cc2)c(=O)c2sc3ccccc3c21)NC1CCCC1,-27.5%,
COc1cccc(NC(=O)CSC2=Nc3ccccc3C3=NC(CC(=O)NC4CCCCC4)C(=O)N23)c1 (configuration not stated),-0.713%,
Cc1ccc(CN(C(=O)COc2ccc(Cl)cc2C)C2CCS(=O)(=O)C2)o1 (configuration not stated),-30%,
CCN(CC(=O)Nc1cc(Cl)ccc1C)C(=O)CSCc1ccc(C)cc1,-2.36% [at 2.33 µM],
Cn1nccc1C(=O)NC1CCCc2c1cnn2-c1ccccc1F (configuration not stated),16.6% [at 0.501 µM],
Cc1ccc(-c2nn(-c3ccc(F)cc3)cc2C(=O)NCC(c2cccs2)N2CCOCC2)cc1 (configuration not stated),6.67% [at 102 µM],
O=C(O)c1cc([N+](=O)[O-])c(Nc2cccc3ccccc23)c([N+](=O)[O-])c1,,44.7 µM (active)
